Assay results taken from publication PMC4336329 (PLoS ONE, 2015).
Hit rate of the full screen: of about 310,000 compounds, about 14,000 (4.5%) showed an effect of 50% or more. The effect is printed as a negative number. The entries come from a sample that favours strong results as a whole.

The compounds below were run against human ether-à-go-go-related gene (hERG) potassium channel (human, UniProt Q12809) (assay: primary screen, population patch clamp on CHO cells stably expressing hERG; higher = less effect of the substance).
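Also: peak tail current of the secondary pulse compared with the same well before compound.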

Sequence of human ether-à-go-go-related gene (hERG) potassium channel (Q12809 whole entry, looked up): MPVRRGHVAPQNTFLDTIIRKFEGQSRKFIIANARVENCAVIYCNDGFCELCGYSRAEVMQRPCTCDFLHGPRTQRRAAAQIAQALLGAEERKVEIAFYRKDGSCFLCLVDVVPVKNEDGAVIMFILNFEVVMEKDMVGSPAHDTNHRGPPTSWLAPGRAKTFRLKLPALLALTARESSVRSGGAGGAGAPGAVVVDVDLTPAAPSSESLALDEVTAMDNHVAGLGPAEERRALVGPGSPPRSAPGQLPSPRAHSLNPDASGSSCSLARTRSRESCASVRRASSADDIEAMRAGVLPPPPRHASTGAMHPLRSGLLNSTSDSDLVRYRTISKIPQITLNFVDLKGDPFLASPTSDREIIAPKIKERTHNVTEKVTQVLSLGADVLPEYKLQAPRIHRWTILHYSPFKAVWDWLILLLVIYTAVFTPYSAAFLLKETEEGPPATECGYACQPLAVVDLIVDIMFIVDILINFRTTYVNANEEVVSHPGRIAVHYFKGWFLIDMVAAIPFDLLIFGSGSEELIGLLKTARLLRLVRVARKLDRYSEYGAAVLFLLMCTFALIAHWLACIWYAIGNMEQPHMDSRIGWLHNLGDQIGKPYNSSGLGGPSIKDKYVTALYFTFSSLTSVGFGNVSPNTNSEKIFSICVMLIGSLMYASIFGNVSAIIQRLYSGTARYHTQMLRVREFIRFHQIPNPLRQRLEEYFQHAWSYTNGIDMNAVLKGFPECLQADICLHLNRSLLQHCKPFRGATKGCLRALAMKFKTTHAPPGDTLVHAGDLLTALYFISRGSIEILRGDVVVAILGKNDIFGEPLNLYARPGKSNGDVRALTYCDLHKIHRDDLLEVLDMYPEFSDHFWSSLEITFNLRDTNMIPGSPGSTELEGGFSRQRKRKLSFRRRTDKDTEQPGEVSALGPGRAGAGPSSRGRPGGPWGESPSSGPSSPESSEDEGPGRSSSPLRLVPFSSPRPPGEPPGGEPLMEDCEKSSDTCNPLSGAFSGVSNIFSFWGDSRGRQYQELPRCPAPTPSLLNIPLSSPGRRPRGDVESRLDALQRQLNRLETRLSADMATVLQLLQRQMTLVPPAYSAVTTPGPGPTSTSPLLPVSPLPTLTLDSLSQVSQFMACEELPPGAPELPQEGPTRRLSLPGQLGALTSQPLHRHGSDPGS

Structure (SMILES)	hERG current change (%, negative = inhibition) at 10uM [%]
CCNS(=O)(=O)c1ccc(NC(=S)N2CCc3ccccc32)cc1	22.9
O=C(N1CCN(c2ccccc2)CC1)C1(S(=O)(=O)c2ccc(Cl)cc2)CC1	-42.1
CCN1CCN(c2nc(Nc3cccc(OC)c3)nc(N)c2[N+](=O)[O-])CC1	-73.3
COc1ccc(-c2[nH]ncc2CN2CCC(N3CCSCC3)CC2)c(F)c1	1.98
Cc1ccc(S(=O)(=O)N2CCN(C(=O)n3ccnc3)CC2)cc1	-5.76
CSc1ccc(CNC(=O)C2Cc3cc(S(=O)(=O)N4CCCCC4)ccc3N2C(C)=O)cc1 (centres unmarked)	-57.1
CCOc1ccc2nc(N3CCCC(C(=O)NCC4CCCO4)C3)sc2c1 (centres unmarked)	-19.1
O=C(COc1ccc2ccc(=O)oc2c1)NC1CCN(Cc2ccccc2)CC1	-55.2
Cc1ccc(CCSCC(=O)O)cn1	18.9
O=C(CN1C(=O)NC(Cc2ccccc2)C1=O)Nc1ccc(OC(F)(F)F)cc1 (centres unmarked)	-13.9
N#Cc1ccc(Cn2cc(C=O)c3ccccc32)cc1	-80.8
COc1ccc(CCNC(=O)C2CCN(Cc3nc(-c4ccccc4C)oc3C)CC2)cc1OC	-79.2
O=C(Nc1ccc(Cl)cc1)Nc1nc(-c2ccccc2)cs1	11.3
COc1ccccc1/C=N/NC(=O)CC(=O)NCCc1ccccc1	12.1
Cl.N=c1n(Cc2ccccc2)c2ccccc2n1CC(O)COc1ccccc1 (centres unmarked)	-74.6
CCOC(=O)Nc1ccc2c(c1)N(C(=O)CCN1CCOCC1)c1ccccc1S2.Cl	-7
COc1ccc(NC(=O)CSc2nc3ccccc3c(=O)n2CCNC(C)=O)cc1	-73.6
O=C(c1cc(COc2c(F)cccc2F)on1)N1CCC(c2ccncc2)CC1	-38.5
CCCC(=O)N1CCN(c2ccc(NC(=O)c3ccc(Br)o3)cc2)CC1	-8.1
CC(=O)N1CCc2cc(S(=O)(=O)Nc3ccc(C)cc3)ccc21	16.9
CCN(CC)C(=O)CN1CCC(n2c(C)nc3cc(C(F)(F)F)ccc32)CC1	-32.8

Structure (SMILES)	hERG current change (%, negative = inhibition) at 10uM [%]
CCCCOc1ccc(NC(=O)CN2CCN(CC)CC2)cc1.Cl	-15.9
O=C(c1cccc([N+](=O)[O-])c1)N1CCN(C/C=C/c2ccccc2)CC1	-65.9
O=C(Nc1ccc(Br)c(C(F)(F)F)c1)c1ccccc1	27.3
O=S(=O)(NCC(c1cccnc1)N1CCN(c2ccccc2)CC1)c1cccs1 (centres unmarked)	-60.4
O=C(c1ccco1)N1CCN(Cc2c(Cl)cccc2Cl)CC1	-8.42
CN1C(C(=O)NCc2ccccc2)CC2Cn3c(nc4cc(Cl)c(Cl)cc43)C21 (centres unmarked)	-65.6
CC1CCCCC1NC(=O)c1ccc(S(=O)(=O)NCc2ccco2)cc1 (centres unmarked)	7.19
Cc1ccc(OC(=O)c2ccc(N3CCOCC3)c([N+](=O)[O-])c2)cc1	-4.31
COc1ccccc1S(=O)Cc1ccc(C(=O)NCc2ccccc2Cl)o1 (centres unmarked)	-19.5
Cc1cc(C)nc(SCc2nnc(SCC(=O)Nc3nccs3)n2Cc2ccco2)n1	-25
COc1cccc(CNC(=O)CCC2CCCN(C(=O)c3ccccc3N(C)C)C2)c1 (centres unmarked)	0.174
c1ccc(N2N=C(c3cccs3)CC2c2ccco2)cc1 (centres unmarked)	2.24
COc1ccc(-c2cc(NCCc3ccncc3)n3ncnc3n2)cc1	-55.8
CCN(CC(=O)NCCc1ccc(Cl)cc1)Cc1nc2ccccc2c(=O)[nH]1	-53.3
Cc1ccc(NC(=O)C(c2ccccc2)N2CCN(CC(=O)N3CCOCC3)CC2)cc1 (centres unmarked)	-43
CC(C)(C)c1ccc(OCC(O)CN2CCc3ccccc3C2)cc1.Cl (centres unmarked)	-50.3
CC12CCC(=O)N1c1ccccc1C(=O)N2c1ccccc1 (centres unmarked)	-9.9
O=C(COc1ccc(S(=O)(=O)N2CCCC2)cc1)NCc1cccnc1	-3.42
COc1cccc(C(=O)N2CCN(Cc3cc(Br)ccc3OC)CC2)c1.O=C(O)C(=O)O	-51.8
O=C(c1cccc(N2C(=O)c3ccccc3C2=O)c1)N1CCCC(C(F)(F)F)C1 (centres unmarked)	-53.9
COc1ccccc1C(CNC(=O)CNC(=O)c1ccc(Cl)c(Cl)c1)N1CCCC1 (centres unmarked)	-32.9

Structure (SMILES)	hERG current change (%, negative = inhibition) at 10uM [%]
Cc1cc(CNC(=O)COc2ccc(C#N)cc2)c2ccccc2n1	-47.2
N#Cc1c(N)c(C(=O)c2ccc(Cl)cc2)n2c1CCC2	5.5
CCOc1ccc(S(=O)(=O)N2CCCCCC2)cc1	-8.37
COc1ccc(NC(=O)c2cn(CCC#N)nc2-c2ccc([N+](=O)[O-])cc2)cc1	2.58
CCOc1cnc(C(=O)NNC(=O)c2ccccc2Br)o1	11
COc1ccc(C(CNC(=O)c2cccc(NS(=O)(=O)c3ccc(C)c(F)c3)c2)N2CCOCC2)cc1 (centres unmarked)	-9.43
O=C(Nc1ccc(CN2CCCCC2)cc1)c1cccc(F)c1	-40
Cc1ccc(F)cc1NC(=O)CN1CCN(Cc2ccccc2)CC1	-63.2
Cc1ccc(OCC(O)CN2CCc3ccccc3C2)c(C)c1.Cl (centres unmarked)	-72.3
CCn1c2ccccc2c2cc(/C=N/O)ccc21	40.6
O=C(Nc1ccc2c(c1)OCO2)C1CCCCC1	0.102
COc1ccc(OC)c(CN2CCC(N3CCC(C(=O)NC4CC4)CC3)CC2)c1	-11.1
O=C(NCc1ccccc1)C1CCCN1S(=O)(=O)c1ccc(Cl)cc1 (centres unmarked)	-7.85
CCc1cccc(C)c1NC(=S)NCC(c1cccnc1)N1CCOCC1 (centres unmarked)	-14.3
O=C(CN1C(=O)/C(=C\c2ccc(C(F)(F)F)cc2)Sc2ccccc21)NCc1ccco1	-5.39
C=CCC(O)(CCN1CCCCC1)c1ccccc1.Cl (centres unmarked)	-10.8
O=C(NCC1CCN(Cc2ccccc2Cl)CC1)Nc1cccc(Cl)c1	-72
Cc1sc2nc(C3CC3)nc(N3CCN(C(=O)c4ccccc4F)CC3)c2c1C.Cl	-37.6
Cc1ccnc(NC(=O)C2CCN(S(=O)(=O)c3ccc(C)c(C)c3)CC2)c1	4.97
Cc1ccc(-c2cc(-c3ccc(C)cc3)[n+](-c3ccc(C(=O)[O-])cc3)c(-c3ccc(C)cc3)c2)cc1	-26.8
O=C(CN1CCOCC1)Nc1ncc(Cc2cccc3ccccc23)s1	-23.3

Structure (SMILES)	hERG current change (%, negative = inhibition) at 10uM [%]
Cc1sc2nc(C3CC3)nc(N3CCN(S(=O)(=O)c4ccc(F)cc4)CC3)c2c1C	-0.18
Cc1cccc(OC(=O)c2sc3ncn(C)c(=O)c3c2C)c1	3.54
Cc1cccc(N(C)c2ncnc3onc(-c4ccc(F)cc4)c23)c1C	-8.28
CNC(=O)c1ccsc1NC(=O)CCS(=O)(=O)c1ccc(Cl)cc1	-18.1
CC(C)(C)C(=O)N1CCN(c2nc3ccc(Br)cc3s2)CC1	-8.45
CCCCn1c(-c2ccco2)nc2ccccc2c1=O	-12.2
CCCCN(CCCC)C(=O)CN(C)S(=O)(=O)c1ccc2c(c1)n(C)c(=O)c(=O)n2C	-37
COc1cc2c(cc1OC)-c1c3c(cc4c1[C@@H](C2)N(C)CC4)OCO3	-31.7
O=C(NCCS(=O)(=O)N1CCN(c2ccccc2F)CC1)c1ccc(Br)cc1	4.45
Cc1cccc(OCC(=O)Nc2cc(C)ccc2O)c1	12.4
O=C1CCC(=O)N1OCCCOc1ccccc1	-2.09
CCN(CC(=O)Nc1c(F)cccc1F)C(=O)CCNS(=O)(=O)c1ccc(C)c(C)c1	1.26
c1cc(C(c2nnnn2C2CCCCC2)N2CCN3CCCC3C2)ccn1 (centres unmarked)	-1.98
COc1ccc(CCNC(=O)C2=CC=CN3CCS(=O)(=O)N=C23)cc1	-7.92
COc1ccc(-n2nc(C(=O)NCC(=O)N3CCN(c4ccccn4)CC3)c3ccccc3c2=O)cc1	-34.3
Cc1ccc(CSCC(=O)N2CCOCC2)cc1	8.89
C/C(=N\Nc1cc(N2CCOCC2)nc(C)n1)c1ccc(F)cc1	-12
O=S(=O)(Cc1cccc(C(F)(F)F)c1)c1ncn[nH]1	17.9
Cc1n[nH]c(=O)nc1N1CCc2ccccc2C1	4.47
CC(=O)NCCn1c(SCC(=O)NCc2ccco2)nc2ccccc2c1=O	-23.9
